# Measurements published in PubChem BioAssay AID463173 (ICCB-Longwood Screening Facility, Harvard Medical School, 2010).
# The whole screen tested about 52,000 compounds, of which about 4,300 (8.3%) were called active. Rule as the data show it: active = survival mostly below about 52% (no sharp cut-off); inactive = mostly above about 56%. Only a selection was taken, and actives are over-represented in it overall.
# Tested on: DeltatarO mutant
# Experiment: growth inhibition of S. aureus wild type versus tarO mutant, primary screen, teichoic acid synthesis inhibitors, RN4220, OD600 (AID 463173)
# Conditions: OD600, 18 h, active compounds read low, screened at 18.75 µg/mL (by protocol)
row,Compound,survival
1,CCc1nc2cccnc2n1-c1ccc(CC(=O)Nc2cccc(C)c2C)cc1,81% (inactive)
2,CCS(=O)(=O)c1nc(S(=O)(=O)c2ccc(C)cc2)c(NCC(C)C)s1,95% (inactive)
3,CCN1CC=C2C(C#N)=C(N)C(C#N)(C#N)C(C)C2C1 (configuration not stated),80% (inactive)
4,CCOc1ccc(CCNC(=O)c2cc3c(s2)-c2ccccc2OC3)cc1OCC,67% (inactive)
5,Cc1ccc(Sc2c(C)nn(C(=O)COc3ccccc3Br)c2C)cc1,88% (inactive)
6,CCCn1c2ccccc2c2cnn(CC(=O)NCCCN3CCCCC3)c(=O)c21,94% (inactive)
7,Cc1nc2c(C(=O)NCCc3ccc(Cl)cc3)c[nH]n2c(=O)c1Cc1ccc(Cl)cc1,-14% (active)
8,Cc1ccc(CN2C(=O)C(O)(c3c[nH]c4ccccc34)c3cc(Cl)ccc32)cc1 (configuration not stated),-3% (active)
9,COc1ccc(OCC(=O)Nc2ccc(O)c(-c3nc4ccccc4s3)c2)cc1,43% (active)
10,CN1CC(=O)Nc2cc(C(=O)O)ccc21,87% (inactive)
11,Cn1nnc2c(N3CCN(c4ccc(F)cc4)CC3)ncnc21,99% (inactive)
12,Oc1c(C(c2cccc(Cl)c2)N2CCOCC2)sc2nc(-c3ccco3)nn12 (configuration not stated),84% (inactive)
13,COc1ccc(-c2nnc(Nc3ccc(OC)c(C(N)=O)c3)c3ccccc23)cc1,41% (active)
14,O=C(Nc1cc(-c2nc3ccccc3o2)ccc1Cl)c1ccc(Br)o1,54% (active)
15,Cc1cc(=O)[nH]c(SC(C)C(=O)Nc2ccccc2)n1 (configuration not stated),90% (inactive)
16,O=C(CCn1c(=O)c2cccn2c2ccc(F)cc21)NCCc1ccccc1,42% (active)
17,Cc1ccc(C)c(Cn2c(=O)n(-c3ccc(F)cc3)c(=O)c3sc4ccccc4c32)c1,95% (inactive)
18,CCC(Sc1nncn2c1cc1oc(C)cc12)C(=O)Nc1ccc(F)cc1 (configuration not stated),54% (inactive)
19,CCOc1ccc(Nc2cc(C)nc3nncn23)cc1,60% (inactive)
20,O=C(COc1ccc2oc3c(c2c1)CCCC3)Nc1cccc(Br)c1,27% (active)
21,COCCn1c(SCC(=O)Nc2ccc(F)c(Cl)c2)nc2c(oc3ccccc32)c1=O,44% (active)

row,Compound,survival
1,CC1CCc2c(sc3nnn(Cc4ccc(F)cc4)c(=O)c23)C1 (configuration not stated),-1% (active)
2,c1csc(-c2nc3ccccn3c2Nc2ccc3c(c2)OCCO3)c1,89% (inactive)
3,CCCCCn1c(CCCNC(=O)c2ccccc2)nc2ccccc21,59% (inactive)
4,COc1ccc(-c2noc(CC(=O)N(C)c3cccc(C)c3)n2)cc1,68% (inactive)
5,N#Cc1c(/N=C/c2ccco2)oc(-c2ccccc2)c1-c1ccccc1,98% (inactive)
6,CCS(=O)(=O)N1CC(=O)N(c2ccc(Cl)cc2)C(C)(C(=O)NC2CCCCCC2)C1 (configuration not stated),115% (inactive)
7,CCC(=O)N1c2ccccc2CC1C(=O)NCc1ccc(OC(C)C)cc1 (configuration not stated),97% (inactive)
8,Cc1cc(-c2ccc(S(=O)(=O)N3CCN(c4ccc(Cl)cc4)CC3)s2)on1,124% (inactive)
9,CC(=O)c1ccc(NC(=O)CCSc2nc(-c3ccco3)cc(C(F)(F)F)n2)cc1,46% (inactive)
10,CN(C)S(=O)(=O)N1CCC(n2c(C(F)(F)F)nc3cccnc32)CC1,94% (inactive)
11,N#Cc1ccc(S(=O)(=O)N2CCNCC2)cc1,98% (inactive)
12,Cc1c(Cl)cccc1NC(=O)CC(c1ccc(F)cc1)N1Cc2ccccc2C1=O (configuration not stated),37% (active)
13,COc1ccc(NC(=O)CCn2c(-c3ccc(F)cc3)cc(C(C)=O)c2C)c(OC)c1,124% (inactive)
14,Cn1c(NCCN)nc2c1c(=O)n(Cc1ccccc1)c(=O)n2C,50% (inactive)
15,Cc1n[nH]c(C)c1S(=O)(=O)N(CC(=O)NC(C)c1ccccc1)c1ccc(C(C)C)cc1 (configuration not stated),54% (active)
16,Cc1cc(SCC(=O)Nc2ccc(Cl)cc2)nc2ccccc12,65% (inactive)
17,CC(=O)N1CCN(c2ccccc2N)CC1,93% (inactive)
18,Cc1ccc(CCNC(=O)c2ccc(CS(=O)(=O)Cc3ccc(Cl)cc3)o2)cc1,84% (inactive)
19,CCOc1ccc(NC(=O)CCNS(=O)(=O)c2cccc3nonc23)cc1,70% (inactive)
20,CCc1cccc(C)c1Nc1c(-c2ccc(SC)cc2)nc2sccn12,50% (inactive)
21,CCOC(=O)Cc1ccc(NC(=O)N2CCC(CN3CCC(C)CC3)CC2)cc1,81% (inactive)

row,Compound,survival
1,Cc1cccc(N2CCN(C(=O)C3CCN(Cc4nc(-c5ccc(Cl)cc5)oc4C)CC3)CC2)c1C,60% (inactive)
2,COc1cccc(C(c2nnnn2CCC(C)C)N2CCN(c3cccc(C)c3C)CC2)c1OC (configuration not stated),82% (inactive)
3,COc1ccc(Nc2ncc3c(n2)CCN(Cc2ccccc2C)C3)c(OC)c1,91% (inactive)
4,COc1ccc(CNC(=O)CCc2nc3cccnc3n2Cc2ccccc2)cc1,120% (inactive)
5,CCCc1nc2sc3c(c2c(=O)n1N)CCCC3,97% (inactive)
6,Brc1ccc(NCc2ccco2)cc1,96% (inactive)
7,O=C(c1cccn1-c1nnc(N2CCCC2)s1)N1CCN(c2ccccc2)CC1,25% (active)
8,Cc1oc(CC(C)C)cc1C(N)=O,100% (inactive)
9,O=C(NCc1ccccc1)c1cnc2sc(N3CCCC3)nn2c1=O,77% (inactive)
10,Cc1cc(C)c(NC(=O)CCN2C(=O)c3ccccc3Sc3ncccc32)c(C)c1,106% (inactive)
11,CCOc1cc2sc(N3CCC(C(=O)Nc4ccccc4Cl)CC3)nc2cc1Br,77% (inactive)
12,CCOC(=O)c1ccccc1NC(=O)CN1C(=O)CC(c2ccco2)Sc2ccccc21 (configuration not stated),72% (inactive)
13,Cc1cccc(C(=O)Nc2ccc(N3CCC(CCN4CCOCC4)CC3)c(C(=O)O)c2)c1,66% (inactive)
14,O=C(Cn1c(=O)c2cccn2c2ccc(F)cc21)N1CCN(c2ccccc2F)CC1,56% (inactive)
15,CCc1c(C)c2ccc(O)c(CN3CCN(c4ccc(F)cc4)CC3)c2oc1=O,55% (inactive)
16,COc1ccccc1CN1CCN(C(CC(C)C)c2nnnn2Cc2ccc(F)cc2)CC1 (configuration not stated),85% (inactive)
17,O=C(c1ccccc1)N1CCc2cc(CNS(=O)(=O)c3ccccc3Cl)ccc21,78% (inactive)
18,CC1CCN(C(=O)Cn2cc(SCc3ccccc3)c3ccccc32)CC1,46% (inactive)
19,CCOC(=O)COc1ccc(C)cc1C(=O)c1ccn2nc(-c3ccc(F)cc3)cc2n1,69% (inactive)
20,CCOC(=O)c1c(NC(=O)CSc2cn(CCNC(=O)c3ccc(OCC)cc3)c3ccccc23)sc2c1CCCC2,93% (inactive)
